BRCA1 expr up = activators of BRCA1 expression | MCF7-BRCA1-FFLuc reporter, luminescence, 48 h; response scale: scaled: vehicle 0%, 10 µM genistein 100% | Potency, µM (titrated, usually from 46.1 µM), actives largely listed as activators | 380,000 tested, 1.1% active; further: nearly all actives have a fitted effect of over 80% in size
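MCF7 cells carrying a BRCA1-firefly luciferase reporter (2000 cells/well, phenol-red free MEM) were attached for 2 h at 37 °C, then given compounds for 48 h. Luminescence was read 15 min after luciferase reagent; activity normalized to genistein (10 microM) and DMSO.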
ERG-DNA inh = inhibitors of human ERG Ets domain-DNA interaction; 370,000 tested, 0.028% active; Potency, µM (titrated, usually from 76.9 µM), usual class: inhibitors; fluorescence polarization, His-ERG Ets domain / labelled DNA; AID 624246; active means well fitted inhibition curve with a large enough effect in the polarisation, with a control signal flat; inconclusive means small, poorly fitted or top-dose-only effect, or effect the other way, or a change in a side signal; inactive means no such curve, though single readings can be large or run the other way; the % refers to the polarisation;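 further: polarization taken with two DNA probes labelled with fluorescein and Texas red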
Target sequence (P11308 whole entry, looked up, the tested form may be a part): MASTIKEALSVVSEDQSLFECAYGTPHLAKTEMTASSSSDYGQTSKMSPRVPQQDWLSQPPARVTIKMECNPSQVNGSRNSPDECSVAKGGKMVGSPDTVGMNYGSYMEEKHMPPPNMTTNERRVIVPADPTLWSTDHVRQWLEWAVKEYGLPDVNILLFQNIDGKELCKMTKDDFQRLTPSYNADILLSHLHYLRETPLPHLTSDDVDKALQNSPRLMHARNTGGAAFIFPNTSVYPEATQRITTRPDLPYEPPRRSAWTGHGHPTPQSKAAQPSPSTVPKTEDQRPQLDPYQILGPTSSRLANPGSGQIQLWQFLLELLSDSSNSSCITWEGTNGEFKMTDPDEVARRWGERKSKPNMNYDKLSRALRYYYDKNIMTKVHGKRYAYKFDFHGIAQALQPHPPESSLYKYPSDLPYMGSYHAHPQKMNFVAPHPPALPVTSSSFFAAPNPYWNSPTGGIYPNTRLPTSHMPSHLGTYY
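His-tagged ERG Ets domain (1 uM in the protein solution; 300mM KCl, 50mM Tris-HCl, 1mM EDTA, 1mM DTT, pH 7.5) received compound, then a probe mix of 5 nM fluorescein-DNA and 100nM Texas-615-DNA. Fluorescence polarization was read for both dyes.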
GoLoco inh red = blocks human Gai1 binding to RGS12 GoLoco peptide, red readout; Potency, µM (titrated, usually from 61.6 µM), most hits filed as inhibitors; P63096; AID 880; Gai1:RGS12 GoLoco peptide FP, rhodamine, 10 min; 230,000 tested, 0.44% active; active means well fitted inhibition curve with a large enough effect, not every such curve was filed as active; inactive means no such curve, though single readings can be large or run the other way; further: nearly all actives have a fitted effect of over 30% in size
Anesthetic bind = binds horse apoferritin like a general anesthetic; Potency, µM (series often up to 77.5 µM), hits mostly inhibitors; P02791; apoferritin/1-aminoanthracene competitive binding, fluorescence; 350,000 tested, 0.074% active; AID 485281; further: nearly all actives have a fitted effect of over 20% in size
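Read-out: endpoint 1-AMA fluorescence, excitation 380 nm and emission 535 nm, after compounds sit 10 min at room temperature with 10 uM horse-spleen apoferritin in 50% saturated 1-AMA/PBS. Values come from four-parameter Hill fits.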
Of the large screens only hits and unclear results are named; the others gave an inactive call. A selection: hits, their analogues and other compounds. The true share with any hit is near 1.2%. Unless noted, the call rests on the fitted dose curve; in most records, active means well fitted curve in the direction sought with a large enough effect; inconclusive means small, poorly fitted or top-dose-only effect, or another doubt; inactive means no such curve, though single readings can be large; an effect the other way counts as inactive or inconclusive.

CCN(CC)S(=O)(=O)c1ccc2nc(NC(=O)c3ccc(Br)o3)sc2c1	none (no result: BRCA1 expr up, GoLoco inh red)
O=C(NCCc1ccccc1)c1cccc(NC(=O)C2CC2)c1	BRCA1 expr up 6.3µM (no result: GoLoco inh red, Anesthetic bind)
CCCC(=O)Nc1nnc(/C=C/c2ccc(OC)cc2)s1	BRCA1 expr up 5.6µM (no result: GoLoco inh red)
COc1ccccc1CNC(=O)CSc1ccsc1[N+](=O)[O-]	BRCA1 expr up 13µM
Cc1ccc(S(=O)(=O)N2CCN(c3ccnc(-c4cccs4)n3)CC2)cc1	none (no result: ERG-DNA inh, GoLoco inh red, Anesthetic bind)
O=C(NCCc1ccccc1)c1cccc(NC(=O)C2CCC2)c1	BRCA1 expr up inconclusive (no result: GoLoco inh red, Anesthetic bind)
c1ccc(CSc2nnc(-c3cccnc3)o2)cc1	BRCA1 expr up 7.94µM
COc1cccc(-c2nnc(NC(=O)c3ccco3)s2)c1	BRCA1 expr up 6.3µM (no result: GoLoco inh red)
COc1cc(/C=N/N2CCOCC2)ccc1OCc1ccc(Cl)cc1	BRCA1 expr up 2.24µM
CCCCCCCCC[n+]1cccc2c3ccccc3ccc21	none
COc1cccc(-c2nnc(NC(=O)c3cccs3)s2)c1	BRCA1 expr up 4µM
Nc1ccc(C(=O)OCc2nc3c(ccc4ccccc43)[nH]2)cc1	BRCA1 expr up 7.1µM
COc1ccc(-c2cnc(C(O)c3ccccc3)[nH]2)cc1 (stereo not given)	BRCA1 expr up 12.6µM (no result: ERG-DNA inh, GoLoco inh red, Anesthetic bind)
C/C(=N\OC(=O)c1cccc(C)c1)c1sc(-c2ccccc2)nc1C	BRCA1 expr up inconclusive
COc1ccccc1CCNC(=O)c1ccc(Br)s1	BRCA1 expr up 8.91µM (no result: GoLoco inh red)
CC[C@H](C)[C@H](NC(=O)[C@H](CC(=O)O)NC(=O)[C@H](CC(C)C)NC(=O)[C@H](NC(C)=O)C(c1ccccc1)c1ccccc1)C(=O)N[C@H](C(=O)N[C@@H](Cc1c[nH]c2ccccc12)C(=O)O)[C@@H](C)CC	none (no result: BRCA1 expr up, ERG-DNA inh, GoLoco inh red)
COc1cc(OC)c(/C=C/c2cc3ccccc3c[n+]2C)c(OC)c1	none (no result: ERG-DNA inh, GoLoco inh red, Anesthetic bind)
O=C(NCCc1ccccc1)c1cccc(Br)c1	BRCA1 expr up 13µM, Anesthetic bind inconclusive (no result: GoLoco inh red)
COc1ccc2nc(NC(=O)c3ccco3)sc2c1	BRCA1 expr up inconclusive (no result: GoLoco inh red)
Cc1ccc(C(c2nnnn2Cc2ccccc2)N2CCN(Cc3ccncc3)CC2)cc1 (stereo not given)	none (no result: ERG-DNA inh, GoLoco inh red, Anesthetic bind)
O=C(Nc1ccccc1-c1cn2c(CN3CCNCC3)csc2n1)c1cnc2ccccc2n1	none (no result: ERG-DNA inh, GoLoco inh red, Anesthetic bind)
CS(=O)(=O)c1ccc2nc(NC(=O)c3ccccc3)sc2c1	BRCA1 expr up inconclusive (no result: GoLoco inh red)
COC(=O)CCSc1nc2sc3c(c2c(=O)n1Cc1ccccc1)CCC(C(C)(C)C)C3 (stereo not given)	none (no result: BRCA1 expr up, GoLoco inh red)
Cc1ccc(-c2nnc(SCC(=O)Nc3ccc4c(c3)oc3ccccc34)n2C)c(Cl)c1	none
CCOc1ccc2cc(C(=O)c3ccccc3)c(=O)oc2c1	BRCA1 expr up 10µM
COc1cc(C2Nc3ccccc3C(=O)N2c2ccc(Cl)cc2)c(Cl)cc1OCC(=O)O (stereo not given)	BRCA1 expr up 2.8µM
COc1ccc(-c2nc3sc(CCNC(=O)c4cccc(C(F)(F)F)c4)c(C)n3n2)cc1	BRCA1 expr up 6.3µM (no result: GoLoco inh red)
Cc1ccc(N2Cc3ccccc3C2=O)cc1	BRCA1 expr up inconclusive (no result: GoLoco inh red)
CCOC(=O)C1=C(COC(=O)c2cccc(Br)c2)NC(=O)NC1C (stereo not given)	none (no result: GoLoco inh red, Anesthetic bind)
COCc1nnc(NC(=O)c2cc3ccccc3o2)s1	BRCA1 expr up 6.3µM (no result: GoLoco inh red)
O=c1c2ccccc2sn1-c1ccc(Cl)c(S(=O)(=O)N2CCOCC2)c1	none (no result: ERG-DNA inh, GoLoco inh red, Anesthetic bind)
N#C/C(=C\c1ccccn1)c1nc2ccccc2s1	none
O=C(Cc1ccc(O)cc1)NC1CCCCCC1	BRCA1 expr up 3.55µM (no result: GoLoco inh red)
Fc1ccc(/C=N/Nc2nccnc2Cl)cc1	BRCA1 expr up 10µM (no result: GoLoco inh red)
N=C(N)c1ccc(/C=C\c2ccc(C(=N)N)cc2)cc1	none (no result: BRCA1 expr up, ERG-DNA inh, Anesthetic bind)
CC(NC(=O)C1CCN(C(=O)N2CCOc3ccccc32)CC1)c1ccccc1 (stereo not given)	Anesthetic bind 16µM (no result: BRCA1 expr up, GoLoco inh red)
CCN(CC)c1ccc2nc3c4ccccc4c(=O)cc-3oc2c1	BRCA1 expr up 0.891µM (no result: GoLoco inh red)
Cn1ccsc1=NC(=O)c1ccc(S(=O)(=O)C(F)F)cc1	BRCA1 expr up 12.6µM (no result: GoLoco inh red)
Nc1cccc2cc(S(=O)(=O)Nc3ccc(C(=O)O)cc3)ccc12	none (no result: BRCA1 expr up, ERG-DNA inh, Anesthetic bind)
O=C1NC(=Nc2ccccc2)S/C1=C\c1cccs1	none
Cc1ccc(CNC(=O)NC2CCCCC2)cc1	BRCA1 expr up 10µM
COc1ccc(-c2noc(CSc3ccccc3)n2)cc1OC	BRCA1 expr up 11.2µM (no result: GoLoco inh red)
CCn1c(C)[n+](CCCS(=O)(=O)[O-])c2cc(Cl)c(Cl)cc21	GoLoco inh red 3.98µM
O=[N+]([O-])c1ccc(COc2cccc3cccnc23)cc1	BRCA1 expr up 11µM (no result: GoLoco inh red)
c1ccc(-c2[nH]ncc2-c2ccnc3ccccc23)nc1	none (no result: BRCA1 expr up, ERG-DNA inh, GoLoco inh red)
NC(=O)c1ccccc1NC(=S)NC(=O)CCc1ccccc1	none
CCCCNc1c2c3c(cccc3n(C)c1=O)C(=O)c1ccccc1-2	ERG-DNA inh inconclusive, GoLoco inh red 14µM

From PubChem
